# The whole screen tested about 380,000 compounds, of which about 4,000 (1.1%) were called active. Not shown: some 3% with an inconclusive outcome. The call rests on the fitted dose curve; in most records, active means well fitted activation curve with a large enough effect; inconclusive means small, poorly fitted or top-dose-only effect; inactive means no such curve, though single readings can be large or run the other way. Shown is part of a subset that was picked to be rich in actives. Entries that show only a call come without a potency.
# Assay: qHTS Assay to Identify Small Molecule Activators of BRCA1 Expression; further: nearly all actives have a fitted effect of over 80% in size
# Conditions: MCF7-BRCA1-FFLuc reporter, luminescence, 48 h; series mostly up to 46.1 µM
# Outline: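 First, MCF7-BRCA1-FFLuc cells (2000/well) attach for 2 h; next, compounds are pin-added and incubated 48 h at 37 °C; finally, luciferase reagent is added and luminescence read after 15 min.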
# Potency means the concentration at half of the fitted maximal effect.
SMILES,Potency,activation
CC1CCN(C(=S)c2ccc(-c3ccc(Cl)cc3Cl)o2)CC1,inactive,
S=C(Nc1ccc(Cl)cc1Cl)N1CCCC1,inactive,
COc1cc(CN2CCC(C(N)=O)CC2)ccc1OCc1ccccc1,11.2 µM (active),
COc1ccc(Cc2nc3ccc(C(=O)NCc4ccc(OC)cc4OC)cc3o2)cc1,inactive,
Cc1nc(NC(=O)C23CCC(C)(C(=O)O2)C3(C)C)sc1C (stereo unspecified),inactive,
O=C(NCCCc1ccccc1)c1cc(COc2c(F)cccc2F)on1,12.6 µM (active),
CO[C@H]1O[C@@H]2O[C@@]3(C)CC[C@@H]4[C@@H](C)CC[C@@H]([C@H]1C)[C@@]24OO3,inactive,
COc1ccc2[nH]c3c(c2c1)CCN(C(=O)CCC1CCCC1)C3c1ccc(F)cc1 (stereo unspecified),inactive,
Cc1cccc(NC(=O)CSc2nnc(CCCCCNC(=O)OC(C)(C)C)o2)c1C,inactive,
O=C(c1ccco1)N(Cc1cccs1)c1ccc(O)cc1,inactive,
C(=Nc1ccc(/C=C/c2ccnc3ccccc23)cc1)Nc1ccc(/C=C/c2ccnc3ccccc23)cc1,inactive,
Cc1cccc(C)c1NC(=O)CNC(=O)Cc1ccc(Br)cc1,inactive,
COc1ccc(NC(=O)Cn2c(=O)n(Cc3ccc(C(=O)NCc4ccccc4Cl)cc3)c(=O)c3ccccc32)cc1,inactive,
CC(=O)Nc1ccc(NC(=O)C2CCCN(S(=O)(=O)c3ccc4c(c3)CCCC(=O)N4)C2)cc1 (stereo unspecified),inactive,
COc1cccc(CC(=O)OCC(=O)NCc2ccc3c(c2)OCO3)c1,inactive,
COc1cc(OC)c(/C=C/c2ccnc3ccccc23)c(OC)c1,inactive,
CCCNC(=O)C1CC(=O)N(c2ccc(OCc3ccccc3)cc2)C1 (stereo unspecified),3.16 µM (active),
O=C1N=C(N2CCOCC2)S/C1=C\C=C/c1ccccc1,,"0.869% [at 1.84 µM, scaled: vehicle 0%, 10 µM genistein 100%] (inactive)"
COc1ccc(CCNC(=O)CCCn2c(=O)c3ccccc3n(Cc3ccc(C)cc3)c2=O)cc1OC,inactive,
CCc1nc2onc(C)c2c(=O)n1CC(=O)O,inactive,
S=C(c1ccc(-c2ccccc2)o1)N1CCCCC1,3.98 µM (active),
Cc1ccc(C)c(C(C)NC(=O)C2CCCO2)c1 (stereo unspecified),inactive,

SMILES,Potency,activation
COc1cc(OC)c(C(=S)N2CCCC2)cc1OC,inactive,
CCN(CC)C(=O)C1=C(C)N(Cc2ccc(OC)cc2)C(=O)C(CC(=O)NCc2ccco2)C1 (stereo unspecified),inactive,
COc1ccc2c(c1)c(=O)c(C(=O)c1ccccc1)cn2CC(=O)Nc1ccc2c(c1)OCCO2,inactive,
CC1CCN(C2=NC(=O)/C(=C/c3cn[nH]c3-c3ccccc3)S2)CC1,inactive,
COc1ccc(-c2cc(C(F)(F)F)nc(SCC(=O)N(C)Cc3ccccc3)n2)cc1OC,inactive,
CCN(CCCNC(=O)c1c(C)oc2ncn(CC(C)C)c(=O)c12)Cc1ccccc1,inactive,
Cc1cc2c(cc1S(=O)(=O)CCC(=O)Nc1ccc(OC(F)(F)F)cc1)OCC(=O)N2,inactive,
CCC(=O)c1c[nH]c(C(=O)NCC2CCCO2)c1 (stereo unspecified),inactive,
Cc1cc(C)cc(NC(=O)CCS(=O)(=O)c2cc3c4c(c2)CCN4C(=O)CC3)c1,inactive,
COc1cc(OC)c(C2C=C(C(=O)O)Nc3ncnn32)cc1OC (stereo unspecified),inactive,
Cc1ccc(CN(C(=O)c2ccccc2[N+](=O)[O-])c2ccccn2)cc1,inactive,
COC(=O)[C@@H](NC(=O)NCc1cccc(OC)c1)C(C)C,inactive,
Cc1nc2ccc(NC(=O)C3CCCCC3)cc2s1,inactive,
Cc1nc(-c2ccccc2)sc1C(=O)/C=C/N(C)C,11.2 µM (active),
Cc1cc(OC(C)C(=O)Nc2sc3c(c2C(N)=O)CCCC3)ccc1Cl (stereo unspecified),inactive,
CCn1c(=O)n(CC)c2cc(N3CCCC3)c(NC(=O)c3ccccc3Br)cc21,inactive,
Fc1cc(F)c2nc(N3CCOCC3)sc2c1,12.6 µM (active),
COc1ccc(NC(=O)CSc2ccc(-c3ccco3)nn2)c(OC)c1,inactive,
COc1ccc(C)cc1NC(=O)CCc1c(C)nn(-c2ccc(N3CCOCC3)nn2)c1C,inactive,
COc1ccc(Cn2c(=O)n(-c3ccccc3C)c(=O)c3c4c(sc32)CN(C(C)=O)CC4)cc1,inactive,
CSc1ccc(/C=C2\NC(=O)NC2=O)cc1,inactive,
CN(CCOc1ccc(CC2SC(=O)NC2=O)cc1)c1ccccn1 (stereo unspecified),inactive,

SMILES,Potency,activation
Cc1ccccc1CSc1nnc(CCCCCNC(=O)OC(C)(C)C)o1,inactive,
Cc1ccc(C(=O)O/N=C(\N)c2ccccn2)cc1Cl,inactive,
COc1ccc(CNc2nc(-c3ccc(Cl)cc3)nn2C(=O)c2ccccc2)cc1,inactive,
CSc1nc2ccc(NC(=O)c3c(F)cccc3F)cc2s1,5.62 µM (active),
OC(COc1ccc2ccccc2c1)Cn1cncn1 (stereo unspecified),inactive,
CN(C)c1ccc(/C=C/c2sc3ccccc3[n+]2C)cc1,inactive,
O=C(CSc1nnc(-c2c[nH]c3ccccc23)o1)c1ccccc1,12.6 µM (active),
O=C(c1cnn2ccccc12)N1CCc2ccccc21,3.16 µM (active),
CCOC(=O)CC1(NC(=O)c2cc(COc3cncc(Cl)c3)on2)CCCCC1,inactive,
COc1cccc(NC(=O)N(Cc2cn(C)c3ccccc23)C2CCCCCC2)c1,inactive,
Cc1ccc(Cc2nc3ccccc3nc2SCC(=O)Nc2cccc(C(F)(F)F)c2)cc1,inactive,
CCc1nnc(NC(=O)C2CCCN2S(=O)(=O)c2ccccc2)s1 (stereo unspecified),inactive,
COc1cccc(NC(=O)CSc2cc(=O)n(C)c3ccc(Cl)cc23)c1,inactive,
Cc1c(NC(=O)Nc2cccc([N+](=O)[O-])c2)c(=O)n(-c2ccccc2)n1C,inactive,
Cn1c(=O)cc(OCC(=O)N2CCN(c3ccccc3)CC2)c2ccccc21,inactive,
O=C(CSc1nc(=O)n(Cc2cccnc2)c2c1CCC2)Nc1ccc(F)cc1F,inactive,
CCn1nnnc1SCC(=O)c1ccc(C)cc1C,6.31 µM (active),
O=C(Nc1ccccc1C(F)(F)F)c1cc(-c2ccc(O)cc2)on1,11.2 µM (active),
CCN1CC(CN(C)Cc2nc(-c3ccc(Cl)cc3)no2)CC1=O (stereo unspecified),inactive,
COc1ccccc1-c1sc2ccccc2c1-c1ccc(C(C)=O)cc1,inactive,
CN(C)Cc1cn(-c2ccccc2)nc1-c1ccccc1,inactive,
Cc1ccsc1C(=O)NCCc1ccco1,4.47 µM (active),
